Measured values as given in paper PMC4336329 (PLoS ONE, 2015).
Screen size: about 310,000 compounds; about 14,000 (4.5%) showed an effect of 50% or more. The effect is printed as a negative number. The sample holds strong results, similar compounds and a random draw of the others, so the mix is not that of the screen.

Target: human ether-à-go-go-related gene (hERG) potassium channel (human, UniProt Q12809)
Experiment: primary screen, population patch clamp on CHO cells stably expressing hERG; higher = less effect of the substance
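Further: peak tail current of the secondary pulse compared with the same well before compound.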

Chain of human ether-à-go-go-related gene (hERG) potassium channel (Q12809 whole entry, looked up): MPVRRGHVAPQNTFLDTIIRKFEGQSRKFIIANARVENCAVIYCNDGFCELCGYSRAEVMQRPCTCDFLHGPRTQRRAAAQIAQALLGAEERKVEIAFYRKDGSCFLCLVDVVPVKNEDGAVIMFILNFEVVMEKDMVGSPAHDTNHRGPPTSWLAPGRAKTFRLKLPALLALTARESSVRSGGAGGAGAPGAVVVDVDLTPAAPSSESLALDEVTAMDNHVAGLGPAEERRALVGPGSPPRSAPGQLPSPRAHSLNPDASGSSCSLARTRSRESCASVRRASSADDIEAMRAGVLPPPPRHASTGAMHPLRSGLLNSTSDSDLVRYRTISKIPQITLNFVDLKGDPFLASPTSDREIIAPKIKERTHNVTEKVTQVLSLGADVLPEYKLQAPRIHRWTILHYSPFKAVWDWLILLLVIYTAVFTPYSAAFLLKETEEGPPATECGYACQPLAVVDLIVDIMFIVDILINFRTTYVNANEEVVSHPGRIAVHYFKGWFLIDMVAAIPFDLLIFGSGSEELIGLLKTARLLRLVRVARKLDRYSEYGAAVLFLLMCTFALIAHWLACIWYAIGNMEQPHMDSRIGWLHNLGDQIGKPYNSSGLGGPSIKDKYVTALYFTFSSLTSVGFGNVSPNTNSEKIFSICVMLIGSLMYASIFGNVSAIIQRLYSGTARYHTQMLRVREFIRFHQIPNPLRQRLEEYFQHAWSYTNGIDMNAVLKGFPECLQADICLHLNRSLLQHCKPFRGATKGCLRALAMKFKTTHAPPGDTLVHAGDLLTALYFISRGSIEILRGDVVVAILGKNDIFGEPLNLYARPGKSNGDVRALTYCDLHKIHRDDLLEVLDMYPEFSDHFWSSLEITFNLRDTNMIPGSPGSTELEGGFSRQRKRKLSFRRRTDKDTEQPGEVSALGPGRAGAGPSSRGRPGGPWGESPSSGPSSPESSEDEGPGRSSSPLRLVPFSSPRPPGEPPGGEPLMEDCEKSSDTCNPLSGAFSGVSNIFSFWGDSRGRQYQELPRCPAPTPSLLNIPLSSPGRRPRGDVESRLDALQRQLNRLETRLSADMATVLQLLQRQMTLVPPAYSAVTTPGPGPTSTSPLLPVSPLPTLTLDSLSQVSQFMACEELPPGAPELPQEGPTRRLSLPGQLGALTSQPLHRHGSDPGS

Row | SMILES | hERG current change (%, negative = inhibition) at 10uM [%]
1 | Br.CCCCC1CC(CSC(=N)N)OC1=O (stereo not shown) | -1.27
2 | C=CCN1C(=O)c2ccc(C(=O)N(C)CC(=O)Nc3c(C)cccc3C)cc2C1=O | 15.4
3 | Cc1c(CC(=O)N2C[C@H]3C[C@@H](C2)c2cccc(=O)n2C3)c(=O)oc2cc3occ(C(C)(C)C)c3cc12 | -73.4
4 | COC(=O)c1ccc(-n2cc(-c3ccc(OC)cc3)[nH]c2=S)cc1 | 33.1
5 | COc1ccc(-c2ccc(C#N)c(SCC(=O)OCc3ccccc3)n2)cc1OC | -2.31
6 | COc1ccc(OC(C)C(=O)N2CCC(C)CC2)cc1 (stereo not shown) | -5.47
7 | COc1ccc2c(C)nc(Nc3nc(-c4ccccc4)cc(=O)[nH]3)nc2c1 | 2.47
8 | CC(C)N(CCCNC(=O)c1ccc(CS(=O)(=O)c2c(Cl)cccc2Cl)o1)Cc1ccccc1 | -67.7
9 | NC(=O)CSC1=Nc2ccccc2C2=NC(CC(=O)NCc3cccs3)C(=O)N12 (stereo not shown) | 11.2
10 | COc1ccc(CNc2ccc(-c3ccccc3OC)nn2)cc1 | -13.1
11 | O=C(NCCCNC(=O)c1cnccn1)c1cccc(Cl)c1 | -5.72
12 | O=c1ccc(-c2ccc(S(=O)(=O)Nc3cccc(Br)c3)o2)n[nH]1 | 14.8
13 | CNS(=O)(=O)Cc1ccc2[nH]cc(CCN(C)C)c2c1 | 10.6
14 | S=C(NCCCc1ccccc1)Nc1ccc(Br)cc1 | 17.9
15 | CC1CCN(S(=O)(=O)c2ccc3c(c2)N(CC(=O)NCc2cccnc2)C(=O)CS3)CC1 | -53.3
16 | O=C(CSCc1ccccc1)Nc1ccc2c(c1)OCO2 | 7.4
17 | COCCN(Cc1ccccc1)C(=O)c1cccc(S(=O)(=O)N2CCCc3ccccc32)c1 | -21.2
18 | CN(C)CCOCCSc1ccc(Cl)cc1.O=C(O)C(=O)O | -37.3
19 | CC(NC(=O)CSc1nc2c(cc1C#N)CN(C)CC2)c1ccccc1 (stereo not shown) | -20.3
20 | CCCCC(C(=O)O)C(C)CC(=O)Nc1nncs1 (stereo not shown) | 13.1
21 | O=C(CCCn1c(SCc2cc(=O)n3cc(Cl)ccc3n2)nc2ccccc2c1=O)NCC1CCCO1 (stereo not shown) | -53.7
22 | COC(=O)c1ccc(/C=N/OCC(=O)NCc2ccc(F)cc2)cc1 | 17.9
23 | CC(N)Cc1cn(Cc2ccccc2)c2ccccc12.Cl (stereo not shown) | -7.76
24 | Cc1ccc(-c2ccc(=O)n(CCC(=O)N3CCC4(CC3)OCCO4)n2)cc1 | -64.5
25 | Cc1ccc(C2NC(=S)NC3=C2N2CCC3CC2)cc1 (stereo not shown) | 1.2
26 | COc1ccc(OCC(=O)Nc2c(C(=O)N(CCN(C)C)Cc3ccco3)oc3ccccc23)cc1 | -77
27 | COc1cc(OC)cc(C(=O)/C=C2\Sc3ccccc3N2C)c1 | 9.82
28 | CS(=O)(=O)c1ccc(C(=O)NC2CCCc3ccccc32)cc1 (stereo not shown) | 20

Row | SMILES | hERG current change (%, negative = inhibition) at 10uM [%]
29 | CCS(=O)(=O)N1CCN=C1SCc1cccc(F)c1 | 14.7
30 | CC(C)(C)c1cc(CN2CCCCC2)cc(C(C)(C)C)c1O | -50.7
31 | Cc1ccc(Cn2c(C(CO)Nc3nc(-c4ccc(Cl)c([N+](=O)[O-])c4)cs3)nc3ccccc32)cc1 (stereo not shown) | 7.56
32 | Cc1cccc(-n2ccnc2SCC(=O)Nc2ccc3c(c2)OCCO3)c1 | -14
33 | CCOc1ccc2c(CC)cc(=O)oc2c1OCC | -18.9
34 | C=C(C)c1cccc(C(C)(C)NC(=O)NC2CCCC2)c1 | 15.1
35 | Cc1ccc(S(=O)(=O)/C(C#N)=C/c2c(N3CCCCC3)nc3ccccn3c2=O)cc1 | -29.9
36 | CC(C)(C)NC(=O)COc1ccc(CNc2ccc3[nH]c(=O)[nH]c3c2)cc1 | -1.87
37 | CCc1ccccc1NC(=O)c1ccccc1N1C(=O)C2C3C=CC(C3)C2C1=O (stereo not shown) | 18.3
38 | CCOC(=O)C1(CCCc2ccccc2)CCN(C(=O)C2CCCO2)CC1 (stereo not shown) | -25.7
39 | COc1ccc(OC(C)C(=O)Nc2ccc([N+](=O)[O-])cc2)cc1 (stereo not shown) | 3.6
40 | CCOc1ccccc1C1CC(=O)Nc2cc3c(cc21)OCCO3 (stereo not shown) | -2.02
41 | OCCC1CN(Cc2cc3c(cc2Cl)OCO3)CCN1Cc1ccccc1 (stereo not shown) | -45.3
42 | Cc1cc(C(F)(F)F)nn1C(=O)c1cccnc1Cl | -5.15
43 | C#Cc1ccc(CN2CCN(CCc3ccccc3)C(CCO)C2)cc1 (stereo not shown) | -58.8
44 | COc1ccc(CN2CCN(Cc3ccccc3)CC2)c(OC)c1 | -69.9
45 | Cc1ccccc1C(=O)NC1CCN(CC(=O)Nc2ccc3c(c2)OCO3)CC1 | -47.3
46 | CCN(C(=O)COC(=O)c1cccnc1Nc1cccc(C(F)(F)F)c1)C1CCS(=O)(=O)C1 (stereo not shown) | -51
47 | CCOc1ccccc1N1CCN(C(=O)CNC(=O)c2ccc(OC)c(OC)c2)CC1 | 11.9
48 | Cc1ccc2c(CN3CCN(C(=O)c4ccco4)CC3)cc(=O)oc2c1C | -48.6
49 | O=C1CN(C(=O)COC(=O)C2CC(=O)N(Cc3ccco3)C2)c2ccccc2N1 (stereo not shown) | -7.99
50 | Cc1cc(NC(=O)c2cccc(Oc3ccccc3)c2)n[nH]1 | 1.16
51 | O=S(=O)(c1ccsc1)N1CC=C(c2ccccc2)CC1 | 15.7
52 | CC(C)NC(=O)c1cc2c(-c3ccc(Cl)cc3)nn(C)c2s1 | 4.67
53 | O=C(c1ccccc1)N1CCN(c2ncccn2)CC1 | 17.6
54 | O=S(=O)(NCc1cn2ccsc2n1)c1cccs1 | 15.6
55 | Cc1ccc(-c2csc(NC(=O)c3ccno3)n2)cc1 | 2.72
